PubChem BioAssay (Tox21)
Active and inactive are the calls of the source. The call rests on the fitted dose curve; in most records, active means well fitted curve in the direction sought with a large enough effect in the repeat runs; inconclusive means weak or mixed curves; inactive means flat fitted curve, though single readings scatter. Non-standard residues stand in square brackets, D forms with d. Residues, ends and D or L forms follow the SMILES beside them. Orn = NCCC[C@H](N)C(=O)O

experiment: qHTS assay to test for compound auto fluorescence at 590 nm (red) in HepG2 cell free culture (AID 720684); details: cell-free medium autofluorescence, red 540/590 nm; series mostly up to 46 µM
Text: U.S. Tox21 Program National Center for Advancing Translational Sciences [NCATS] NIH Chemical Genomics Center [NCGC] U.S. Environmental Protection Agency [EPA] National Institutes of Environmental Health Sciences [NIEHS] National Toxicology Program [NTP] U.S. Food and Drug Administration [FDA] Tox21 Assay Overview: Compound auto fluorescence often interferes with screening of the compound library against various biological targets and signaling pathways. Some of these compounds may have fluorophoric properties. Such properties may interfere with the assay outputs resulting in false positives and/or negatives. To decrease such complications and ensure the compound activities are relevant in terms of biological response, the Tox21 10K compound library was screened for auto fluorescence. From the fluorophores used as reporter signals in our screening assays, the auto fluorescence equivalencies of compounds against three fluorophores have been evaluated: Triamterene, Fluorescein and Rose Bengal sodium for blue, green and red fluorescence, respectively. The fluorescence intensities were measured using Excitation/Emission wavelengths at 405/460nm, 485/535nm and 540/590nm for blue, green and red labels, respectively. This assay includes the red fluorescence data.
Tox21 Assay Protocol Summary: 5 uL of culture medium (MEM containing 10% FBS) per well was dispensed into black wall/clear bottom 1536-well plates using a Multidrop Combi Dispenser (ThermoFisher Scientific, Waltham, MA). After 23 nL compound or DMSO vehicle was transferred into assay plate by a pintool work station (Kalypsys, San Diego, CA), fluorescence intensities in the assay plates were measured by an Envision (PerkinElmer, Shelton, CT) plate reader using three labels for measuring blue, green and red fluorescence at […] 460, 535 and 590nm respectively.

SMILES | outcome
C[C@]12O[C@H](C[C@]1(O)CO)n1c3ccccc3c3c4c(c5c6ccccc6n2c5c31)CNC4=O | inactive
CC/C=C\C/C=C\C/C=C\C/C=C\C/C=C\C/C=C\CCC(=O)O | inactive
O=C(O)CCCC/C=C(\c1ccccc1)c1cccnc1 | inactive
CCc1cn([C@H]2C[C@H](O)[C@@H](CO)O2)c(=O)[nH]c1=O | inactive
O=C(O)/C=C/C(=O)Nc1ccc(S(=O)(=O)Nc2nccs2)cc1 | inactive
CC(=O)[C@]1(O)Cc2c(O)c3c(c(O)c2[C@@H](O[C@H]2C[C@H](N)[C@H](O)[C@H](C)O2)C1)C(=O)c1ccccc1C3=O | inactive
C=C1[C@@H]2CC[C@@H](C2)C1(C)C | inactive
CN1CCN(CCCN2c3ccccc3Sc3ccc(C(F)(F)F)cc32)CC1 | inactive
CC1(C)C[C@@H]1C(=O)N/C(=C\CCCCSC[C@H](N)C(=O)O)C(=O)O | inactive
NS(=O)(=O)c1cc(Cl)c(Cl)c(S(N)(=O)=O)c1 | inactive
CCC(NC(C)C)C(O)c1ccc(O)c(O)c1 (stereo not given) | inactive
COC1[C@@H](O[C@@H]2O[C@H](C)[C@@H](O[C@H]3C[C@@](C)(O)[C@H](OC(=O)CC(C)C)[C@H](C)O3)[C@H](N(C)C)[C@H]2O)[C@@H](CC=O)C[C@@H](C)[C@@H](O)/C=C/C=C/C[C@@H](C)OC(=O)C[C@H]1OC(C)=O (stereo not given in full) | inactive
CO[C@H](C(=O)[C@@H](O)[C@@H](C)O)C1Cc2cc3cc(O[C@H]4C[C@@H](O[C@H]5C[C@@H](O)[C@H](O)[C@@H](C)O5)[C@@H](O)[C@@H](C)O4)c(C)c(O)c3c(O)c2C(=O)[C@H]1O[C@H]1C[C@@H](O[C@H]2C[C@@H](O[C@H]3C[C@](C)(O)[C@H](O)[C@@H](C)O3)[C@H](O)[C@@H](C)O2)[C@H](O)[C@@H](C)O1 (stereo not given in full) | inactive
NCCCC[C@H](NC(=O)[C@@H]1CCCN1C(=O)[C@@H]1CSSC[C@H](N)C(=O)N[C@@H](Cc2ccc(O)cc2)C(=O)N[C@@H](Cc2ccccc2)C(=O)N[C@@H](CCC(N)=O)C(=O)N[C@@H](CC(N)=O)C(=O)N1)C(=O)NCC(N)=O | inactive
NC[C@@H]1CC[C@@H](N)[C@@H](O[C@H]2[C@H](O)[C@@H](O[C@H]3O[C@H](CO)[C@@H](O)[C@H](N)[C@H]3O)[C@H](N)C[C@@H]2N)O1 | inactive
N=C(N)n1cccn1 | inactive
CNCCC=C1c2ccccc2CCc2ccccc21 | inactive
Nc1nc(NC2CC2)c2ncn([C@@H]3C=C[C@@H](CO)C3)c2n1 | inactive
O=C(O)c1ccc(NC2OC[C@@H](O)[C@H](O)[C@H]2O)cc1 (stereo not given in full) | inactive
CCCOC(=O)c1ccccc1O | inactive

SMILES | outcome
CC1=C(/C=C/C(C)=C/C=C/C(C)=C/C=C/C=C(C)/C=C/C=C(C)/C=C/C2=C(C)CCCC2(C)C)C(C)(C)CCC1 | inactive
CCN1CCCC1CNC(=O)c1cc(S(=O)(=O)CC)ccc1OC (stereo not given) | inactive
CCCn1c(=O)[nH]c(=O)c2[nH]cnc21 | inactive
Cc1cc(CC(C)CC(C)(C)C)n(O)c(=O)c1 (stereo not given) (tested in a mixture with another compound) | inactive
CN1CC[C@H](c2c(O)cc(O)c3c(=O)cc(-c4ccccc4Cl)oc23)[C@H](O)C1 | inactive
C=CC(N)CCC(=O)O (stereo not given) | inactive
CCC(C)(C)c1ccc(CC(C)CN2C[C@@H](C)O[C@@H](C)C2)cc1 (stereo not given in full) | inactive
NC(=S)NS(=O)(=O)c1ccc(N)cc1 | inactive
CN1C(=O)C[C@@H](C(=O)N[C@@H](Cc2cnc[nH]2)C(=O)N2CCC[C@H]2C(N)=O)NC1=O | inactive
FC(F)(F)COCC(F)(F)F | inactive
CC(C)COC(=O)OCN1C(=O)CN(CCN2CC(=O)N(COC(=O)OCC(C)C)C(=O)C2)CC1=O | inactive
CC(C)[N+]1(C)[C@@H]2CC[C@H]1CC(OC(=O)C(CO)c1ccccc1)C2 (stereo not given in full) | inactive
CSCCC(N)C(=O)O (stereo not given) | inactive
CC1CCCC(C)N1NC(=O)c1ccc(Cl)c(S(N)(=O)=O)c1 (stereo not given) | inactive
CO/N=C(\C(=O)N[C@@H]1C(=O)N2C(C(=O)O)=C(CSc3cnns3)CS[C@H]12)c1csc(N)n1 | inactive
CC(C)OC(=O)Nc1ccc2nc(-c3cscn3)[nH]c2c1 | inactive
CO/N=C(\C(=O)N[C@@H]1C(=O)N2C(C(=O)[O-])=C(C[n+]3ccc(N)n3CCO)CS[C@H]12)c1csc(N)n1 | inactive
CCN(CC)CC#CCOC(=O)C(O)(c1ccccc1)C1CCCCC1 (stereo not given) | inactive
CC(C)C[C@@H]1NC(=O)[C@H](CCCN)NC(=O)[C@H](C(C)C)NC(=O)[C@@H]2CCCN2C(=O)[C@@H](Cc2ccccc2)NC(=O)[C@H](CC(C)C)NC(=O)[C@H](CCCN)NC(=O)[C@H](C(C)C)NC(=O)[C@@H]2CCCN2C(=O)[C@@H](Cc2ccccc2)NC1=O (cyclo(V[Orn]L[dF]PV[Orn]L[dF]P)) | inactive
CCCCCCCCCC(=O)NO | inactive
